According to publication PMC4336329 (PLoS ONE, 2015):
About 14,000 (4.5%) of roughly 310,000 compounds showed an effect of 50% or more. The effect is printed as a negative number. The sample as a whole holds a higher share of strong results than the screen did.

Molecular target: human ether-à-go-go-related gene (hERG) potassium channel (human, UniProt Q12809)
Experiment: primary screen, population patch clamp on CHO cells stably expressing hERG; higher = less effect of the substance
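Note: peak tail current of the secondary pulse compared with the same well before compound.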

human ether-à-go-go-related gene (hERG) potassium channel, sequence (Q12809 whole entry, looked up): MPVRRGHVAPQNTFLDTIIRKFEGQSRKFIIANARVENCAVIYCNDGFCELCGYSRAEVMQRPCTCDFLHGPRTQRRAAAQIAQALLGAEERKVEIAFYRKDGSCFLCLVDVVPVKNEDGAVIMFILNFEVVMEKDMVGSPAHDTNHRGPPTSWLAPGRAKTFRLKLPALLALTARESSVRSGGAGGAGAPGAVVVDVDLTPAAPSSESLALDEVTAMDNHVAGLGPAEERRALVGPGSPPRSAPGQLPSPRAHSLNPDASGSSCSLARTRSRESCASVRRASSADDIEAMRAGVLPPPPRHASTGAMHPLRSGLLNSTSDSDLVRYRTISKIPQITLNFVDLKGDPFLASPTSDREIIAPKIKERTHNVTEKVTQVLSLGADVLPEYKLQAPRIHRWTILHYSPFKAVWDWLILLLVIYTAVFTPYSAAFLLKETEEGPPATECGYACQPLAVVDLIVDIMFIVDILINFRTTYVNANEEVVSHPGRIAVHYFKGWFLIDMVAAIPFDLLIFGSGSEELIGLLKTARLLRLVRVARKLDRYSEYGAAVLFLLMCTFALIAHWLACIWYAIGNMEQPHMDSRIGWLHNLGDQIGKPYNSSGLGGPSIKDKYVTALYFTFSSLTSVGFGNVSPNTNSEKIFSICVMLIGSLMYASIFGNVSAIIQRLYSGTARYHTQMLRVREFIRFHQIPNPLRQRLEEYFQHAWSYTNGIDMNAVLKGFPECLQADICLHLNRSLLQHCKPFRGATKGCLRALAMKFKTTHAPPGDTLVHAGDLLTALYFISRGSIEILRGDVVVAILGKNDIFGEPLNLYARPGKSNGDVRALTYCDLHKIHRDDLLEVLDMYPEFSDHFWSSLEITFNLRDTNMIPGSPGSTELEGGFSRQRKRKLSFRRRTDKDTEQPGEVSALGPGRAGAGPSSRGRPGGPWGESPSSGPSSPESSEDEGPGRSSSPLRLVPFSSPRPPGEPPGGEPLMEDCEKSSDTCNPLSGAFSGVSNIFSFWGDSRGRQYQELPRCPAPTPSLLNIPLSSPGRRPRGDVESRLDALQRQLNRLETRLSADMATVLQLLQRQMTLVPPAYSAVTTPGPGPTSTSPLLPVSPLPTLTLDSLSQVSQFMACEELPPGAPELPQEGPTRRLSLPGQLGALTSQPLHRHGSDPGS

Row | SMILES | hERG current change (%, negative = inhibition) at 10uM [%]
1 | CC(C)(C)[C@H]1C=C(C(=O)O)O[C@@H](OCCCCO)C1 | 6.41
2 | CC1CCN(CCCNC(=O)c2cc3c(s2)-c2ccccc2OC3)CC1 | -74.6
3 | Cc1ccc(NC(=S)NC(=O)/C=C/c2ccco2)c(O)c1 | 2.91
4 | CCOc1ccc(C(=O)Nc2c3c(nn2-c2ccccc2)CS(=O)(=O)C3)cc1 | 4.84
5 | O=C(Nc1ccc(Br)cn1)c1ccc2ccccc2c1 | 26.8
6 | C=CCNC(=S)N1CCC(C(=O)c2ccc(F)cc2)CC1 | -44.4
7 | COc1ccccc1C(=O)C1CCCN(C(=O)c2cc(CC(C)C)nc(C)n2)C1 (stereo not shown) | -60.5
8 | CCOP(=O)(c1ccccc1)c1nc(-c2ccccc2C)oc1N1CCCCC1 (stereo not shown) | 0.633
9 | CN(C)CCCN(C(=O)c1ccc(S(=O)(=O)N(C)C)cc1)c1nc2cc3c(cc2s1)OCO3.Cl | 15.5
10 | O=C(O)Cn1nc2c3c(cccc3c1=O)-c1ccccc1-2 | 8.18
11 | CCCCc1nc2ccccc2n1CC(=O)NN | 16.3
12 | Cc1ccc(N2CCN(C(=O)c3cccs3)CC2)cc1C | 2.97
13 | COc1cccc(-c2nn(-c3ccccc3)cc2CN(C)Cc2ccon2)c1 | 9.02
14 | O=C(NCc1ccco1)c1ccc(Cl)c(S(=O)(=O)N2CCc3ccccc32)c1 | -20.6
15 | O=C(NCCCN1CCCC1=O)c1ccc(Cl)c(S(=O)(=O)N2CCCCC2)c1 | -24.1
16 | COc1ccc(C)cc1-n1c(SCC(=O)Nc2cccc(C(=O)O)c2)nc2ccccc2c1=O | 12
17 | Cc1ccc2nc(C(C)O)[nH]c2c1 (stereo not shown) | 17.3
18 | Cc1ccc(NC(=O)c2ccc(-n3cncn3)c([N+](=O)[O-])c2)cc1F | -18.1
19 | COc1cc(CNCCN(C)C)c(Br)cc1OCC(=O)NCc1ccccc1 | -29.2
20 | C=CCn1cnc2c(c1=O)c1nc3ccccc3nc1n2/N=C/c1cc(OC)c(OC)c(OC)c1 | -22.1

Row | SMILES | hERG current change (%, negative = inhibition) at 10uM [%]
21 | O=C(CN(Cc1ccc(F)cc1)C(=O)c1ccco1)NCc1ccc(F)cc1 | -40.9
22 | COc1cc(CNCCNCC(C)O)ccc1OCc1ccc(Cl)nc1 (stereo not shown) | -8.7
23 | COc1ccc(C(=O)/C(=C/N(C)C)S(=O)(=O)c2ccccc2)cc1 | 10.8
24 | CC(NC(=O)Cn1nc(-c2ccccc2)ccc1=O)c1ccccc1 (stereo not shown) | -13.4
25 | CC(=O)O[C@H]1CC[C@@]2(C)C(CCC3C2CC[C@]2(C)OC(=O)CCC32)C1 (stereo partly shown) | -10.7
26 | CCOc1ccccc1N(C)S(=O)(=O)c1ccc2c(c1)CC(C)N2C(=O)C1CC1 (stereo not shown) | 9.49
27 | CC(C)=CCCC(C)CN1CCC(N2CCC(C(=O)N3CCCC3)CC2)CC1 (stereo not shown) | -74.8
28 | CC(C)C(=O)N1CCN(c2ccccc2NC(=O)c2cccc(Cl)c2)CC1 | -69.6
29 | Cc1ccc(N2C(=O)CC(N3CCN(C4CCc5ccccc5C4)CC3)C2=O)cc1 (stereo not shown) | -75.1
30 | COc1cccc(C(=O)NNC(=O)c2ccc3ccccc3c2O)c1 | 7.66
31 | CC1CCCN(S(=O)(=O)c2ccc3oc(=O)ccc3c2)C1 (stereo not shown) | -19.4
32 | CC[n+]1c(C)sc2cc(C)ccc21.[I-] | 15
33 | COc1ccc(-c2cc(C(=O)NCCCN3CCOCC3)c3ccccc3n2)cc1OC | -7.5
34 | O=C(CNC(=O)c1ccc(-c2ccccc2)cc1)Nc1ccc(S(=O)(=O)Nc2ncccn2)cc1 | 4.04
35 | CC(=O)c1ccccc1NC(=O)C1C2CCC(O2)C1C(=O)O (stereo not shown) | 8.81
36 | Cc1ccc(CN2CC(C(=O)N3CCN(S(=O)(=O)c4ccc(C)cc4C)CC3)CC2=O)cc1 (stereo not shown) | -28.2
37 | CCN(CC)CC#CCC(C)(c1ccccc1)c1ccccc1.Cl | -54.8
38 | CCCCn1c(N)c(N(CCC(C)C)C(=O)c2cccc(-n3cnnn3)c2)c(=O)[nH]c1=O | -7.92
39 | COc1ccc(C(=O)COC(=O)Cn2cnc3c2c(=O)n(C)c(=O)n3C)c(OC)c1 | 3.76
40 | O=C(Nc1ccc(C(=O)O)cc1)/C(=C\c1ccc2c(c1)OCO2)NC(=O)c1ccc(Br)cc1 | 5.36

Row | SMILES | hERG current change (%, negative = inhibition) at 10uM [%]
41 | Cc1c(NS(=O)(=O)c2ccc(NC3CCCC3)c([N+](=O)[O-])c2)c(=O)n(-c2ccccc2)n1C | -19.7
42 | Cc1nn(C)cc1C(C)Nc1nc2nonc2nc1N1CCCCC1 (stereo not shown) | 0.196
43 | CCN1CCN(C(=O)CS(=O)Cc2nc(-c3cccc(C)c3)oc2C)CC1 (stereo not shown) | 3.36
44 | Cc1ccc(C(=O)Oc2coc(CSc3nnc(NC(=O)C4CC4)s3)cc2=O)cc1 | 16.6
45 | COc1ccc(Cl)cc1S(=O)(=O)N1CCC(C(=O)NC2CCCC2)CC1 | -21.2
46 | O=C(CN1CCCCCCC1)N/N=C/c1ccc(F)c(F)c1 | -33.7
47 | CCN(CCCNC(=O)c1[nH]c(C)c(C(C)=O)c1C)c1cccc(C)c1 | -18.2
48 | COc1ccc(CCN2CCCC(CN(C)Cc3cc(OC)c(OC)c(OC)c3)C2)cc1 (stereo not shown) | -51.6
49 | O=[N+]([O-])c1cc(CN2CCCC2)ccc1Sc1ccc(Cl)cc1 | -93.8
50 | CCN(CC)CCCN1C(=O)C(O)=C(C(=O)c2sc(C)nc2C)C1c1ccco1 (stereo not shown) | -0.605
51 | O=C(O)CC(c1cccc(C(F)(F)F)c1)N1CCS(=O)(=O)CC1 (stereo not shown) | 2.42
52 | COc1ccc(C(=O)c2coc3ccc(O)c(CN4CCCCC4)c23)cc1 | -76.9
53 | CCCCCCc1cc2cc(C(=O)NCc3ccccc3)c(=N)oc2cc1O | 5.76
54 | COc1ccc(CNC(=O)[C@@H]2CC=C[C@@H]3CCN(Cc4ccc(Cl)c(Cl)c4)C(=O)[C@@H]32)cc1 | -8.85
55 | Cl.O=C(COc1ccc(Cl)cc1)N(c1ccccc1Cl)C1CN2CCC1CC2 (stereo not shown) | -50.5
56 | O=C(c1cc2ccccc2s1)N1CCN(c2ccccn2)CC1 | -11.5
57 | CC1CC(=S)Nc2ccccc2S1 (stereo not shown) | 11.1
58 | O=C(COC(=O)c1ccc2c(c1)S(=O)(=O)N=C1CCCCCN12)NCCc1ccc(F)cc1 | -3.75
